Bioassay records as filed in PubChem BioAssay.
This excerpt belongs to a sample that is enriched for hits.
CBX7 AlphaScr – CBX7 inhibition, primary AlphaScreen; O95931; AID 1224903; normalised signal (fraction of DMSO) (concentration not given with the values); AlphaScreen His6-CBX7 / biotin-H3K27me3 peptide binding; stronger effect = lower value; 66,000 compounds, 1.1% hits; in the data active means normalised signal below about 0.5
Target sequence (O95931 whole entry, looked up): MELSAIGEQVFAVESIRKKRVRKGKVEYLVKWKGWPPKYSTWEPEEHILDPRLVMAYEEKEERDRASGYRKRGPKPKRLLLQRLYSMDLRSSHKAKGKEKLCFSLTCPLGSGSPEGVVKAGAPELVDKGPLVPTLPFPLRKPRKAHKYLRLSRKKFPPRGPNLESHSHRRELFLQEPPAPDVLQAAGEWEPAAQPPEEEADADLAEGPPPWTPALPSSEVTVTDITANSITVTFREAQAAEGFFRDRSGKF
Active calls of the source: *; ! = not confirmed by another sample.

SMILES | CBX7 AlphaScr
CCCNC(=O)c1ccc2c(c1)N(Cc1ccccc1)CCS2 | 0.81
O=C(Nc1c2c(nc3c1CCC3)CCCC2)c1ccccn1 | 0.14*
CCCCNC(=O)c1c[nH]c2ccc(S(=O)(=O)N3CCCC(C)C3)cc2c1=O (stereo not given) | 0.91
COc1ccc(C2CC(C(F)(F)F)n3nc(C(=O)Nc4cc(Cl)ccc4O)cc3N2)cc1 (stereo not given) | 0.94
COc1ccc(OC)c(Nc2nc(-c3ccccn3)cs2)c1 | 0.38*
CCCCC(=O)Nc1ccc2oc(-c3ccc(OC)c(Cl)c3)nc2c1 | 1.1
CCc1cc(-c2nc(-c3ccc(Cl)c(Cl)c3)cs2)ccn1 | 1.2
Cc1ccc(-c2nc3cccc(C)n3c2Nc2ccccc2C)s1 | 0.96
O=C(CN1C(=O)c2ccccc2C1=O)Nc1nc(-c2ccc3c(c2)OCO3)cs1 | 1.1
CCCCOc1ccc(C(=O)Nc2ccc3oc(-c4ccccc4F)nc3c2)cc1 | 1
CCC(=O)Nc1nc(C)c(-c2csc(Nc3ccc(C(=O)O)cc3)n2)s1 | 0.088*!
CCCCN(CCCC)S(=O)(=O)c1ccc(C(=O)Nc2nnc(CC)o2)cc1 | 0.051*
Cc1ccc(CN(Cc2cccnc2)C(=O)Nc2ccc(Cl)cc2)cc1 | 0.83
Cc1cc2c(cc1C)NC(CC(=O)Nc1ccc(O)cc1)C(=O)N2 (stereo not given) | 0.98
CCOc1cccc(C(=O)N(Cc2ccc(N(C)C)cc2)C2CCS(=O)(=O)C2)c1 (stereo not given) | 0.98
CCCN(CCC)S(=O)(=O)c1ccc(C(=O)Nc2nc(-c3ccncc3)cs2)cc1 | 0.97
COc1ccc(C(=O)Nc2nc(N3C(=O)c4ccccc4C3=O)n(-c3ccccc3)n2)cc1 | 0.2*
Clc1ccc2nc(-c3ccc(N4CCOCC4)cc3)c(Nc3ccc4c(c3)OCCO4)n2c1 | 1.1
O=C(NCc1ccccc1)c1ccc2c(c1)N(Cc1ccc(Cl)cc1)C(=O)c1ccccc1S2(=O)=O | 1
COc1ccccc1-c1nnc(NC(=O)c2ccc(S(=O)(=O)N(C)Cc3ccccc3)cc2)o1 | 0.00085*
COc1ccccc1Nc1ncc(F)c(Nc2ccccc2OC)n1 | 1.1
COc1ccc(N2CCN(c3oc(COc4ccc(Cl)cc4)nc3C#N)CC2)cc1 | 0.56
CCOC(=O)c1cnc2c(C)cc(C)cc2c1Nc1ccc(N(C)C)cc1 | 0.33*
O=C(Nc1nnc(-c2ccccc2)s1)c1ccc(S(=O)(=O)N2CCOCC2)cc1 | 1
CCOc1ccc(C(=O)Nc2cc(-c3nc4cc(C)ccc4o3)ccc2Cl)cc1Br | 0.99
SMILES | CBX7 AlphaScr
COc1ccc(CCNC(=O)CC2Sc3ccc(C(F)(F)F)cc3NC2=O)cc1OC (stereo not given) | 1
COc1ccc(OCc2nc(C#N)c(N3CCCCCC3)o2)cc1 | 0.58
CN1CCN(C(=O)c2cnc(N3CCN(c4ncccn4)CC3)c3ccccc23)CC1 | 1
CCOC(=O)Cc1csc(NC(=O)COc2ccc(Br)c(C)c2)n1 | 0.93
COc1ccc(Nc2nc(-c3ccccc3Cl)nc3ccccc23)cc1Cl | 1
CC(=O)Nc1nc(C)c(-c2csc(Nc3ccc(O)cc3)n2)s1 | 0.89
O=C1CN(C(=O)CCCc2ccccc2)C(c2ccccc2)c2cc(Cl)ccc2N1 (stereo not given) | 0.82
Brc1ccc(Nc2nc(-c3ccc(Br)cc3)cs2)cc1 | 0.66
Cc1ccc(-c2nn(C)c(=O)c3ccccc23)cc1S(=O)(=O)N1CCCCC1 | 0.83
CCN(CCCNC(=O)CCc1nc(-c2ccc(OC)cc2)no1)c1cccc(C)c1 | 0.42*
O=C(NC1CCCC1)C(c1ccccc1)N1CCC2(CC1)OCCO2 (stereo not given) | 1
O=C(NCCc1c[nH]c2ccccc12)c1ccc2c(c1)NC(=O)c1ccccc1S2 | 1.1
COc1ccc(Nc2cc(C(=O)NCCCN(C)Cc3ccccc3)c3ccccc3n2)cc1OC | 0.44*
COc1ccc(CNC(=O)CC2Oc3ccc(Cl)cc3NC2=O)cc1 (stereo not given) | 1.1
COc1ccc(-c2nc(-c3ccccc3)c(-c3ccc(Sc4ccccc4)cc3)[nH]2)cc1 | 0.52
COc1ccc(-c2nc3cc(C)ccn3c2Nc2ccccc2C)cc1 | 0.78
Fc1ccc(-c2cc(C(F)(F)F)n3ncnc3n2)cc1 | 0.47*
CCOc1ccc2nc(N3CCCC(C(=O)Nc4ccc(Br)cc4F)C3)sc2c1 (stereo not given) | 1
Cc1cc(NC(=O)CN2CCN(c3ccccc3)CC2)no1 | 1
O=C(O)c1cccc(Nc2nc(-c3ccncc3)cs2)c1 | 0.97
Cc1cc2nc(Cc3ccc(F)cc3)c(=O)[nH]c2cc1C | 1.3
O=C1CN(C(=O)c2cccs2)C(c2ccc(F)cc2)c2cc(Cl)ccc2N1 (stereo not given) | 0.72
Cc1ccc2nc(-c3cccnc3)c(Nc3ccccc3)n2c1 | 1.1
COc1cccc(CNc2nc3ccccc3n2CCN2CCOCC2)c1OC | 1.1
Clc1cccc(-n2cc(-c3ccccc3)c3c(NCc4ccc5c(c4)OCO5)ncnc32)c1 | 0.9
CCN(CCCNC(=O)c1cc(-c2cccnc2)nc2ccccc12)c1ccccc1 | 0.98
CCOC(=O)CCCCC(=O)c1[nH]c(=O)[nH]c1CSc1nnc2c(n1)[nH]c1ccccc12 | 0.42*
